In the supplement of paper PMC12350171:
Structures can show the parent of a compound that is named as a salt. Values without a mark were called inactive.

Experiments:
Conditions in all cases: 20 µM
[1] = tested on: Salmonella enterica typhimurium; experiment: growth AUC normalised to DMSO control (fraction of control); higher = less growth inhibition, active = hit call of the paper
In short: (§1)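 Pathogens passaged twice anaerobically were inoculated at a starting OD578 of 0.01 into pre-reduced mGAM plates with drug at 20 μM and 1% DMSO, sealed with breathable membranes. Haemophilus parainfluenzae medium was supplemented with hemin and NAD. OD578 was read hourly for 24 h, with three biological replicates. Growth-curve AUC was computed by the trapezoidal rule up to the exponential-to-stationary transition and normalised to DMSO controls on the same plate.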

Shigella flexneri = experiment: as above
In short: as §1

Vibrio cholerae = experiment: as above
In short: as §1

[2] = tested on: Yersinia pseudotuberculosis; experiment: as above
In short: as §1

P. vulgatus RND KO = experiment: growth AUC normalised to DMSO control (median) (fraction of control); higher = less growth inhibition, active = hit call of the paper
In short: (§2)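 Anaerobic growth was tracked hourly at OD578 for 24 h in 96-well plates of mGAM seeded at OD578 0.01 with each approved-drug library compound at 20 μM and 1% DMSO. Strains had first been passaged twice overnight without oxygen. Three biological replicates were run. The reported median is the area under the curve, calculated by the trapezoidal rule on curves truncated at entry into stationary phase and normalised to vehicle wells on the same plate.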

P. vulgatus WT = experiment: as above
In short: as §2

[3] = tested on: S. enterica typhimurium WT; experiment: as above
In short: as §2

[4] = tested on: S. enterica typhimurium tolC KO; experiment: as above
In short: as §2
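Wherever growth AUC normalised to DMSO control (median) is given: active when median AUC fell below 0.1.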

| SMILES | growth AUC normalised to DMSO control [1] | growth AUC normalised to DMSO control (Shigella flexneri) | growth AUC normalised to DMSO control (Vibrio cholerae) | growth AUC normalised to DMSO control [2] | growth AUC normalised to DMSO control (P. vulgatus RND KO) | growth AUC normalised to DMSO control (P. vulgatus WT) | growth AUC normalised to DMSO control [3] | growth AUC normalised to DMSO control [4] |
| --- | --- | --- | --- | --- | --- | --- | --- | --- |
| Clc1ccc(COC(Cn2ccnc2)c2ccc(Cl)cc2Cl)cc1 (stereo unspecified) [Econazole nitrate] | 0.977 | 0.987 | 0.962 | 1.01 | 0.899 | 0.902 | 1 | 0.912 |
| COc1cc(NS(=O)(=O)c2ccc(N)cc2)nc(OC)n1 [Sulfadimethoxine] | 1.02 | 1.01 | 1.02 | 0.987 | 0.994 | 1.04 | 1 | 0.99 |
| c1ccc(-c2ccc(C(c3ccccc3)n3ccnc3)cc2)cc1 (stereo unspecified) [Bifonazole] | 1.01 | 1.04 | 1 | 1.02 | 0.983 | 1 | 0.999 | 0.92 |
| O=C(O)CCCC[C@@H]1SC[C@@H]2NC(=O)N[C@@H]21 [Biotin] | 0.992 | 0.975 | 1 | 0.946 | 1.01 | 1.03 | 1 | 1 |
| c1ccc2[nH]c(-c3cscn3)nc2c1 [Tiabendazole] | 0.97 | 0.954 | 0.956 | 0.975 | 0.971 | 0.971 | 1 | 0.995 |
| NC(CO)C(=O)NNCc1ccc(O)c(O)c1O (stereo unspecified) [Benserazide hydrochloride] | 1 | 1 | 1.01 | 0.942 | 0.969 | 0.973 | 0.982 | 1 |
| CC(=O)OCC(=O)[C@@]1(OC(C)=O)[C@@H](C)C[C@H]2[C@@H]3C[C@H](F)C4=CC(=O)C=C[C@]4(C)[C@@]3(F)[C@@H](O)C[C@@]21C [Diflorasone Diacetate] | 1 | 0.977 | 1.01 | 1.01 | 1 | 1.03 | 0.997 | 1 |
| COc1cc2nc(N3CCN(C(=O)C4COc5ccccc5O4)CC3)nc(N)c2cc1OC (stereo unspecified) [Doxazosin mesylate] | 0.974 | 0.985 | 0.942 | 0.996 | 0.949 | 0.916 | 0.994 | 0.952 |
| O=C(O)c1cccnc1Nc1cccc(C(F)(F)F)c1 [Niflumic acid] | 0.989 | 0.998 | 0.897 | 1.01 | 0.907 | 0.936 | 1 | 0.961 |
| C[C@]12CCC(=O)C=C1CC[C@@H]1[C@@H]2[C@@H](O)C[C@@]2(C)[C@H]1CC[C@]2(O)C(=O)CO [Hydrocortisone] | 0.983 | 0.969 | 0.97 | 1.01 | 0.98 | 0.994 | 0.999 | 0.996 |
| OCCOCCN1CCN(C(c2ccccc2)c2ccc(Cl)cc2)CC1 (stereo unspecified) [Hydroxyzine dihydrochloride] | 0.992 | 0.875 (active) | 0.975 | 0.865 | 0.989 | 1 | 1 | 0.978 |
| CCOc1ccc2c(c1)C(C)=CC(C)(C)N2 [Ethoxyquin] | 0.998 | 0.95 | 0.958 | 0.986 | 0.971 | 0.972 | 1.01 | 1 |
| COC(=O)[C@@H]1[C@H]2C[C@H]3c4[nH]c5ccccc5c4CCN3C[C@@H]2CC[C@@H]1O [Yohimbine hydrochloride] | 0.984 | 0.958 | 0.969 | 1 | 0.984 | 1.01 | 1 | 1 |
| O=C(O)c1cn(-c2ccc(F)cc2)c2cc(N3CCNCC3)c(F)cc2c1=O [Sarafloxacin] | 0.0114 (active) | 0.0236 (active) | 0.0367 (active) | 0.0409 (active) | 0.0128 (active) | 0.0174 (active) | 0.00503 (active) | 0.0079 (active) |
| CCc1cccc(CC)c1NC(=O)CN(CC(=O)O)CC(=O)O [Etifenin] | 0.985 | 0.99 | 0.989 | 0.999 | 0.998 | 1.01 | 1 | 0.993 |
| CC(=O)N(CC(O)CO)c1c(I)c(C(=O)NCC(O)CO)c(I)c(C(=O)NCC(O)CO)c1I (stereo unspecified) [Iohexol] | 0.997 | 0.968 | 0.995 | 1 | 1.01 | 0.978 | 0.999 | 1.01 |
| CN(C/C=C/c1ccccc1)Cc1cccc2ccccc12 [Naftifine hydrochloride] | 1.01 | 1.01 | 0.933 | 1.04 | 0.996 | 1.01 | 0.998 | 0.932 |
| CCN1CCCC(OC(=O)C(c2ccccc2)c2ccccc2)C1 (stereo unspecified) [Piperidolate hydrochloride] | 1.01 | 1.02 | 1.03 | 0.967 | 1.03 | 1.04 | 0.998 | 0.976 |
| Cn1ccnc1S [Methimazole] | 1.01 | 1.02 | 1.02 | 1.01 | 0.996 | 1.01 | 1 | 0.988 |
| CC(C(=O)O)c1ccc(C(=O)c2ccccc2)s1 (stereo unspecified) [Tiaprofenic acid] | 1 | 1.01 | 0.978 | 1.01 | 1.02 | 1.05 | 1 | 0.992 |
| CC(=O)O[C@]1(C(C)=O)CC[C@H]2[C@@H]3C=C(C)C4=CC(=O)CC[C@@H]4[C@H]3CC[C@@]21C [Nomegestrol acetate] | 0.991 | 1.03 | 1.06 | 1.01 | 0.963 | 1 | 1.03 | 0.94 |
| C[C@]12CC[C@@H]3c4ccc(O)cc4C[C@@H](CCCCCCCCC[S+]([O-])CCCC(F)(F)C(F)(F)F)[C@H]3[C@@H]1CC[C@@H]2O (stereo partly specified) [Fulvestrant] | 1.01 | 1.09 | 1.01 | 0.994 | 1.05 | 1.02 | 1.02 | 0.998 |
| C[C@H](CCC(=O)O)[C@H]1CC[C@H]2[C@@H]3C(=O)C[C@@H]4CC(=O)CC[C@]4(C)[C@H]3CC(=O)[C@]12C [Dehydrocholic acid] | 0.98 | 0.968 | 0.983 | 0.957 | 1.01 | 0.983 | 0.999 | 0.66 |
| Cc1cc2c(s1)Nc1ccccc1N=C2N1CCN(C)CC1 [Olanzapine] | 0.997 | 0.996 | 0.997 | 1.01 | 1.03 | 1.03 | 1.02 | 0.994 |
| CCOC(=O)NNc1nncc2ccccc12 [Todralazine hydrochloride] | 1.01 | 1.01 | 0.99 | 1.01 | 1.01 | 0.999 | 1.01 | 1.02 |
| CCN(CC)CCc1nc(-c2ccccc2)no1 [Oxolamine citrate salt] | 0.99 | 1.01 | 1.04 | 1.03 | 0.97 | 0.98 | 1.01 | 1.01 |
| O=C1Cc2cc(CCN3CCN(c4nsc5ccccc45)CC3)c(Cl)cc2N1 [Ziprasidone  hydrochloride monohydrate] | 1.02 | 1.06 | 1.01 | 1 | 1.03 | 1.07 | 1.02 | 1 |
